The full ranking holds about 68,000 sequences; the median of “fluorescence intensity (a.u.)” is about 9,100, and the highest 2% start at about 16,000. This excerpt belongs to a sample that is enriched for the highest values.

Sequence of OsWRKY34 (Q0JBA9 entry or part of it): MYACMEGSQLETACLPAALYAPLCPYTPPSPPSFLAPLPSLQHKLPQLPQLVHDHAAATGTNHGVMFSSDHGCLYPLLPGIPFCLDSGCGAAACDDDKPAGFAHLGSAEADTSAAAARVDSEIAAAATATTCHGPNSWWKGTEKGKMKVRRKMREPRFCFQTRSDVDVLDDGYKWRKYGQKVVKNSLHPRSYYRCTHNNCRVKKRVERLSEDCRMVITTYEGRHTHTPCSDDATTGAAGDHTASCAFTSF

For the experiment, the target named is OsWRKY34 (Oryza sativa, UniProt Q0JBA9 1-250). As to the kind of experiment: protein-binding microarray (RPBM); PBS, 2% BSA, 51.3 ng/ul salmon testes DNA, 50 uM zinc acetate, 200 nM TF, 25 C, 1 h; high values mean tight binding. The note with it: protein: recombinant; tags: N-terminal polyhistidine and DsRed monomer fusion (pET32a); label: CyDye5-dUTP incorporated in the synthesized complementary strand; 3' TTTTT single-stranded linker to array surface; dsDNA, one strand shown. A digest of the protocol:
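For the binding signal, per-feature fluorescence intensity was read in arbitrary units on an Axon 4000B scanner. Before scanning, a 2% BSA-blocked custom Agilent array made double-stranded with Cy5-dUTP was washed after 1 h at 25 °C with 200 nM protein and 50 µM zinc acetate. The proteins were Ni–NTA-purified transcription factors with N-terminal polyhistidine and DsRed fusions, expressed in E. coli BL21-CodonPlus.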
As to “GCCGCCATCCCCACCATCGCCGTCGCCGTCGCCTCGCCTCCGGAGTCACCTAGTGCAG”, the binding signal was 13300 fluorescence intensity (a.u.).
For “GTTAGTGTGTGGTTTGTTGCGTGCAGTCAGGTGCACTCGGCGGAGTCACCTAGTGCAG”, the binding signal was 11000 fluorescence intensity (a.u.).
For the sequence “CTTACTTGGTCACTCCCTTTTTGTTATCTGATTTAGACGTCGGAGTCACCTAGTGCAG”, the binding signal was 8230 fluorescence intensity (a.u.).
As to “GGCGCTTCTAGGGTTTGGTGGGGTTCGGGCGGGCGCGCCGCGGAGTCACCTAGTGCAG”, the binding signal is 15600 fluorescence intensity (a.u.).
For “TTCCTGTGTTTTGCAATCCGCTGTTTTACACTTACATTCCCGGAGTCACCTAGTGCAG”, the binding signal was 17300 fluorescence intensity (a.u.).
In the case of “CCTAGACCCCTTCTCACGCCGCCAGCCCGTCACACCGAGTCGGAGTCACCTAGTGCAG”, the binding signal is 8790 fluorescence intensity (a.u.).
With “TATGTGTTTTTTGCCGATTAAATTATTACGGGATATATAACGGAGTCACCTAGTGCAG”, the binding signal is 9680 fluorescence intensity (a.u.).
For the sequence “TGGAGGTGGTGGTGGGAGGAAGGGGAGGAGGAGGCGCGGCCGGAGTCACCTAGTGCAG”, the binding signal is 15100 fluorescence intensity (a.u.).
Take “TCGTTATACCTGGTTTTTTTGGTTGAGGGATGTTATTCGACGGAGTCACCTAGTGCAG”: the binding signal is 12500 fluorescence intensity (a.u.).
Turning to “TTGTCCTCAGCCGGCAGTGTAGGTTCCGGGAGGGCGGGGTCGGAGTCACCTAGTGCAG”, the binding signal was 19300 fluorescence intensity (a.u.).
In the case of “ATATACACATTCTCCCATTGCTATATTATCTGTATTCTGACGGAGTCACCTAGTGCAG”, the binding signal was 13400 fluorescence intensity (a.u.).
“GGGTGTAATTTTTGTTTTACATGTACGGAATTTTTTACTCCGGAGTCACCTAGTGCAG”: the binding signal is 10800 fluorescence intensity (a.u.).
As to “GTATGACGCCGTTGACTTTTCGATCAACGTTTGACTATTTCGGAGTCACCTAGTGCAG”, the binding signal is 25300 fluorescence intensity (a.u.).
Regarding “AAACATGTGCTAAAAAGTCAACGGTGTCAAATATTTCGAACGGAGTCACCTAGTGCAG”, the binding signal was 15600 fluorescence intensity (a.u.).
“TTTGTTGGTGTTATGTTGACTTTTTTTTGGGAACATTACTCGGAGTCACCTAGTGCAG”: the binding signal is 17400 fluorescence intensity (a.u.).
For “AGTTAGTCAAGCGTATCCTATTTTACGTGCCCGCGCGAATCGGAGTCACCTAGTGCAG”, the binding signal is 9610 fluorescence intensity (a.u.).
“GTTAAATTCGAGGGGTTTCTTGTAATTTCGGGGTGGATAACGGAGTCACCTAGTGCAG”: the binding signal was 16500 fluorescence intensity (a.u.).
Regarding “ATATACTCCCTCCTTCCCTAAATGTTTGACGCCGTTGACTCGGAGTCACCTAGTGCAG”, the binding signal is 11400 fluorescence intensity (a.u.).
“TATTGTCTGGGGTTTGCTTATTGGCTTTTCAGGCCATGTCCGGAGTCACCTAGTGCAG”: the binding signal is 9320 fluorescence intensity (a.u.).
On to “CTCGTGTGTCTTGCGGGCGGGTGATCTTTCCACATACAGACGGAGTCACCTAGTGCAG”, for which the binding signal was 19200 fluorescence intensity (a.u.).
For the sequence “CGATCGGAGGAGGAGGCGGCGGGGAGGGAGGAGGAGGATGCGGAGTCACCTAGTGCAG”, the binding signal was 10800 fluorescence intensity (a.u.).
On to “CTCCATCCTAAAATGTTTGACGCCGTTGACTTTTTTAAATCGGAGTCACCTAGTGCAG”, for which the binding signal was 24500 fluorescence intensity (a.u.).
Take “GATTGCTTTGTGGGTGTATGGTTCATCTTCAATGGTTTACCGGAGTCACCTAGTGCAG”: the binding signal was 8030 fluorescence intensity (a.u.).
As for “GGCTGGGCTTTTTGGGCTTTCTTTGATCTATATTTTGAGACGGAGTCACCTAGTGCAG”, the figure is 18200 fluorescence intensity (a.u.); as for “TTTGTGGGTGGTTTTGGGCTAAAGATTCCGTTTCTTTCGACGGAGTCACCTAGTGCAG”, 9250 fluorescence intensity (a.u.); as for “GAGGCTGGGCTGGGCGGGCGTATCGTTCCTGCTCCCGGAGCGGAGTCACCTAGTGCAG”, 25400 fluorescence intensity (a.u.).
With “GTTTGTAACGTATTTTAGCTCGCTTTATAACGGGGCAGTTCGGAGTCACCTAGTGCAG”, the binding signal is 8160 fluorescence intensity (a.u.).
Take “CCTCACATCTTCTTCTTCATCTCCCTGTCTCTGTCTCTGTCGGAGTCACCTAGTGCAG”: the binding signal was 13500 fluorescence intensity (a.u.).
For “ATATCTCACTTTGACTGCTTGTTGTTATCGTTCTTTTATACGGAGTCACCTAGTGCAG”, the binding signal is 12000 fluorescence intensity (a.u.).
As for “ACCAGTTAATGTACATTTGCAATTATATTTTGTTATTTTTCGGAGTCACCTAGTGCAG”, the binding signal is 8230 fluorescence intensity (a.u.).
With “TAGAGGGATGGGCTATTAAGTGTTTTATTTGGTTGGGAGACGGAGTCACCTAGTGCAG”, the binding signal was 15200 fluorescence intensity (a.u.).
The result for “ACTTTGTTTACACGGTGGTTCTCTCCTTTTCTTCTTCTCACGGAGTCACCTAGTGCAG” reads 8480 fluorescence intensity (a.u.).
The result for “ACCACCACCCTGATGGATCTTGGCTCTAGCTCCTGGTTTTCGGAGTCACCTAGTGCAG” reads 8110 fluorescence intensity (a.u.); that for “AGCCATCTATCACCATGGCTGAAGCCATGTTATATATATCCGGAGTCACCTAGTGCAG”, 8560 fluorescence intensity (a.u.); that for “GATAGGGTTAGCAGGGTGGGAAAATATATTTATTATAGTTCGGAGTCACCTAGTGCAG”, 18700 fluorescence intensity (a.u.).
Regarding “GTCGCTTGTCGTTGTTGCCCTGAACTGTTGGTGCTGGTTCCGGAGTCACCTAGTGCAG”, the binding signal is 9320 fluorescence intensity (a.u.).
“CGCCGCCGCCGCCGCCGCCGCGCTCGCTCGCTCGCTTCTTCGGAGTCACCTAGTGCAG”: the binding signal was 10200 fluorescence intensity (a.u.).
“ATATTCTCATTTTCAGTCTGTTGCACTAATTTTGCTATTTCGGAGTCACCTAGTGCAG”: the binding signal was 12800 fluorescence intensity (a.u.).
As for “CAGCGGGCCCAGCAAGTCAGCCTCACATCTTCTTCTTCATCGGAGTCACCTAGTGCAG”, the binding signal was 8340 fluorescence intensity (a.u.).
As for “AGTTTCAGAACTCACCTCTTTATTAATACATTTAGTTGTTCGGAGTCACCTAGTGCAG”, the binding signal was 8850 fluorescence intensity (a.u.).
For the sequence “TTTCGGTTTTGCTACTTCACATGCGCATATTTTTGGAGGGCGGAGTCACCTAGTGCAG”, the binding signal was 9330 fluorescence intensity (a.u.).
As to “GGAGGAGGGGTGGGGTGTTGAGCCCTGGAGAAGCCACCGCCGGAGTCACCTAGTGCAG”, the binding signal was 21000 fluorescence intensity (a.u.).
With “GTGGGAGGGAGGGCGGCGAGCTGCGCGGCGAACCTCGAGCCGGAGTCACCTAGTGCAG”, the binding signal is 8120 fluorescence intensity (a.u.).

Values taken from paper PMC7819943, “Rice protein-binding microarrays: a tool to detect cis-acting elements near promoter regions in rice”.
